Data from PubChem BioAssay (EPA / NIEHS).
Activity calls are given as the source filed them. The calls were made as follows: active = hit-call score of the fitted dose curve at least 0.9, where 1 is the maximum; inactive = score below 0.9. Peptide text beside a SMILES is read from it.

Biological target: Myc proto-oncogene protein (Homo sapiens) (UniProt P01106)
Assay: ATG_Myc_CIS: Attagene CIS-FACTORIAL HepG2 Assay for human Myelocytomatosis (Myc) Proto-Oncogene Transcription Factor (AID 2282990)
Settings: HepG2, Attagene cis-reporter transcription factor activity; actives raise or lower the signal
Procedure: ATG_CIS is a cell-based, multiplexed-readout assay that uses HepG2, a human liver cell line, with measurements taken at 24 hours after chemical dosing in a 24-well plate.ATG_Myc_CIS is one of 52 assay component(s) measured or calculated from the ATG_CIS assay. It is designed to make measurements of mRNA induction, a form of inducible reporter, as detected with fluorescence intensity signals by Reverse transcription polymerase chain reaction (RT-PCR) and Capillary electrophoresis technology.Data from the assay component ATG_Myc_CIS was analyzed into 1 assay endpoint. This assay endpoint, ATG_Myc_CIS, was analyzed with bidirectional fitting relative to DMSO as the negative control and baseline of activity. Using a type of inducible reporter, measures of mRNA for gain or loss-of-signal activity can be used to understand the reporter gene at the transcription factor-level as they relate to the gene MYC. Furthermore, this assay endpoint can be referred to as a primary readout, because this assay has produced multiple assay endpoints where this one serves a reporter gene function. To generalize the intended target to other relatable targets, this assay endpoint is annotated to the dna binding intended target family, where the subfamily is basic helix-loop-helix leucine zipper.
Human liver HepG2 cells are transiently transfected with multiple reporter transcription units (MRTUs) in 6-well plates using FuGene 6 reagent (Roche; 3 ml FuGene/1 mg DNA). The MRTU constructs are regulated by a cis-regulating element (promoter). […] A major difference between the CIS and TRANS system is that in CIS activities of endogenous TFs are measured, whereas the TRANS assay evaluates changes in activities of exogenous, chimeric NR-Gal4 proteins. […] At the end of 24 hour incubation, total RNA was isolated using TriZol reagent (Invitrogen). The isolated RNA is then reverse-transcribed using oligo(dT) primer and Mo-MLV reverse transcriptase (Invitrogen) with DNAse I (Ambion) treatment for 30 min. The one-tenth of the produced cDNA was amplified by PCR using Taq DNA polymerase (Invitrogen) and two reporter sequence-specific primers. The PCR products were fluorescently labeled by primer extension with 6-arboxyfluorescein (6-FAM) 5'-labeled reporter sequence-specific primer (2 min at 95 C, 20 s at 68 C and 10 min at 72 C) and these products were digested with 5U of HpaI (New England Biolabs) for 2h at 37 C. The fragments were purified using Qiaquick PCR columns (Qiagen), analyzed on an ABI 3130xL genetic analyzer (Applied Biosystems) with peak positions identified by using a set of X-rhodamine (ROX)-labeled MapMarker1000 molecular weight standards (BioVentures). The raw capillary electrophoresis data was processed using Attagraph software (Attagene).

Chain of Myc proto-oncogene protein (Homo sapiens) (P01106 whole entry, looked up): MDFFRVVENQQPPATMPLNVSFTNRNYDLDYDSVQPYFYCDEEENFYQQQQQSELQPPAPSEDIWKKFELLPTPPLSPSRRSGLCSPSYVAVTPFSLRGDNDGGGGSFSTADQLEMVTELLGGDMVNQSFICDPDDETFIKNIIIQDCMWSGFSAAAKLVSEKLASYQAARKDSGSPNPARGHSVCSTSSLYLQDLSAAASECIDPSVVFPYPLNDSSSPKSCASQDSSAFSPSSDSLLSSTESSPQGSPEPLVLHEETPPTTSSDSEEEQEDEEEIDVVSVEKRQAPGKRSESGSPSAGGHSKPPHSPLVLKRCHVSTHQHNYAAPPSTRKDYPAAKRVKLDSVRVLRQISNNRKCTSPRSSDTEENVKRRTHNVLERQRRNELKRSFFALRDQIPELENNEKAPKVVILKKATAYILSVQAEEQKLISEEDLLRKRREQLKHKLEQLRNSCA

| Compound | outcome |
| --- | --- |
| O=C1CCCCCCCCCCC1 | inactive |
| Nc1ccc(Cl)c(N)c1 | inactive |
| CCC(=O)C1CC(C(C)C)CC=C1C (stereo not given) | inactive |
| Cc1ccc([N+](=O)[O-])cc1N | inactive |
| Cc1cc(C)n(CO)n1 | inactive |
| Nc1nc(N)nc(-c2ccccc2)n1 | inactive |
| CCCCC(C=O)CC (stereo not given) | inactive |
| CCCCCCCOC(=O)c1ccc(O)cc1 | inactive |
| CCCCCCCCCC(C)=O | inactive |
| CC(C)CCCCCOC(=O)CS | inactive |
| CCCCCCCCCCCCc1ccc(O)cc1 | inactive |
| CCOC(=O)[C@H](O)[C@@H](O)C(=O)OCC | inactive |
| CC(C)CC(=O)OCc1ccccc1 | inactive |
| CCCC1CCCC(=O)O1 (stereo not given) | inactive |
| CC=CC(=O)OCC(C)C | inactive |
| O=C1c2ccccc2C(=O)c2cc(S(=O)(=O)O)ccc21 | inactive |
| CCCC(CC)c1ccccc1 (stereo not given) | inactive |
| CCCCCC1=CCCC1=O | inactive |
| Cc1ccccc1CCO | inactive |
| CCOC(=O)c1ccc(C)cc1 | inactive |

| Compound | outcome |
| --- | --- |
| CC(C)OC(=O)c1ccccc1 | inactive |
| CC(=O)/C=C/C1C(C)=CCCC1(C)C (stereo not given) | inactive |
| O=c1c(O)c(-c2ccc(O)cc2O)oc2cc(O)cc(O)c12 | inactive |
| C[Si](C)(C)N[Si](C)(C)C | inactive |
| N=C1C=CC(=C(c2ccc(N)cc2)c2ccc(N)cc2)C=C1 | inactive |
| CCCC=C(C=O)CC | inactive |
| CC(=O)OC(C)c1ccccc1 (stereo not given) | inactive |
| CC(C)c1cccc(C(C)C)c1N | inactive |
| CC1=CCC2CC1C2(C)C (stereo not given) | inactive |
| O=C(Cl)c1c(Cl)c(Cl)c(C(=O)Cl)c(Cl)c1Cl | inactive |
| C=CC(=O)OCC(C)OCC(C)OCC(C)OC(=O)C=C (stereo not given) | inactive |
| CCc1occc(=O)c1O | inactive |
| CC(Cl)COP(=O)(OCC(C)Cl)OCC(C)Cl (stereo not given) | inactive |
| Nc1ccc(O)c([N+](=O)[O-])c1 | inactive |
| CCCc1ccc(O)c(OC)c1 | inactive |
| COC(=O)[C@H](Cc1ccccc1)NC(=O)[C@@H](N)CC(=O)O (H-Asp-Phe-OMe) | inactive |
| CCN1CN(CC)CN(CC)C1 | inactive |
| O=C(O)C(F)(F)C(F)(F)C(F)(F)C(F)(F)C(=O)O | inactive |
| CC(=O)c1ccc(S(=O)(=O)NC(=O)NC2CCCCC2)cc1 | inactive |
| C=C(C)C1CC=C(C)CC1 (stereo not given) | inactive |
